A selection: hits, their analogues and other compounds. The true share with any hit is near 4.1%.
NLRP3 yeast inh = NALP3 inflammasome inhibitors in reconstituted yeast, primary screen, luminescence, uHTS | Yeast reconstituted NLRP3/ASC/caspase-1, beta-gal luminescence, 24 h | inhibition, % at 10 µM | 330,000 tested, 0.39% active | AID 2825, 2010;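 active means inhibition of 50% or more; inactive means inhibition below 50%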;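 further: plate controls were induced DMSO wells for no effect and uninduced yeast grown without galactose for full effect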
tim23-1 inh = growth inhibitors of tim23-1 mutant yeast, primary screen, luminescence, uHTS; S. cerevisiae tim23-1 growth, BacTiter-Glo luminescence, 24 h; inhibition, % at 20 µM; 330,000 tested, 1.3% active; AID 463212, 2010;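 active means growth inhibition of the mutant yeast at or above 50%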;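 further: temperature-sensitive mutant grown at 25 °C; plate controls were DMSO-treated mutant yeast for no effect and medium wells lacking yeast for full effect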
NALP1 yeast inh = NALP1 inflammasome inhibitors in reconstituted yeast, colorimetric, S. cerevisiae, triplicate retest. S. cerevisiae NALP1/ASC/caspase-1 growth, X-gal OD620, 72 h. 280,000 tested, 0.61% active. inhibition, % at 10 µM; in the data active means inhibition mostly above about 24%, no sharp cut-off; inactive means mostly below about 32%
PfHsp90 set2 = growth inhibition of PfHsp90-expressing yeast, primary screen, antimalarial PfHsp90 inhibitor project, S. cerevisiae, BacTiter-Glo luminescence, single point, set 2 | BacTiter-Glo ATP, 48 h; yeast lacking PDR1 and PDR3 efflux regulators | inhibition, % at 9.4 µM | 310,000 tested, 0.32% active | AID 504621, 2011;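 active means every replicate shows inhibition above about 80%, whatever the replicate mean, limit read from the data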;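 further: 0% = DMSO neutral controls and 100% = 20 µM radicicol positive controls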
TIM10 inh = growth inhibitors of isogenic TIM10 control yeast, primary screen, counter-screen for tim10-1 yeast inhibitor project, luminescence, uHTS; 330,000 tested, 1.4% active; S. cerevisiae TIM10 strain growth, BacTiter-Glo luminescence, 24 h; inhibition, % at 10 µM; AID 463195, 2010;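 active means inhibition of 40% or more at the single tested concentration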;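 further: wild-type TIM10 isogenic control strain grown at permissive 25 °C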
tim10-1 inh = growth inhibitors of tim10-1 mutant yeast, primary screen, luminescence, uHTS | S. cerevisiae tim10-1 ts strain growth, BacTiter-Glo, 24 h | inhibition, % at 20 µM | 330,000 tested, 2.2% active | AID 463190, 2010;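 active means inhibition of at least 40%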;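 further: mutant grown at 25 °C; 0% = DMSO wells with yeast and 100% = wells holding no yeast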
tim23-1 confirm = tim23-1 mutant yeast growth inhibitors, confirmation, luminescence, single concentration; inhibition, % at 20 µM; 4,400 tested, 83% active; shares compounds with tim23-1 inh; AID 463218, 2010; S. cerevisiae tim23-1 growth, BacTiter-Glo luminescence, 24 h;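 active means inhibition above about 39% in either of two replicate wells at 20 µM, limit read from the data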;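 further: temperature-sensitive tim23-1 mutant grown at 25 °C; 0% = DMSO wells with yeast and 100% = medium wells without yeast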
* = called active by the depositor; nt = not tested or not shown.

SMILES	NLRP3 yeast inh	tim23-1 inh	NALP1 yeast inh	PfHsp90 set2	TIM10 inh	tim10-1 inh	tim23-1 confirm
COc1ccc2c(c1)NC(c1ccc(N(C)C)cc1)c1cccn1-2 (stereo not given)	16	56*	-2	-1	36	39	61*
Oc1c(Br)cc(Br)c(/C=N/n2c(-c3ccccc3)n[nH]c2=S)c1Br	20	56*	-10	119*	21	29	51*
C/[N+]([O-])=C\c1cccc(OCCN2CCN(c3ncc(C(F)(F)F)cc3Cl)CC2)c1	22	12	9	1	12	11	nt
CN(c1ccccc1)S(=O)(=O)c1ccc(C(=O)NCCc2ccc(F)cc2)cc1	13	28	17	-3	-12	16	nt
COc1ccc(OCC(=O)Nc2ccc3c(c2)CCC3)cc1	47	66*	nt	-6	10	6	58*
CC(=O)Oc1c(S(=O)(=O)c2ccc(C)cc2)c(C)nn1C(C)(C)C	20	52*	2	-32	23	34	39
O=C(N/N=C/c1ccc([N+](=O)[O-])s1)c1ccncc1	19	63*	19	2	39	34	67*
CCn1c(CC(=O)Nc2ccccc2C)nnc1SCC(=O)NC1CCCC1	20	8	-1	5	-19	14	nt
Cc1nnc(NC(=O)c2ccc(F)c(S(=O)(=O)N3CCCCC3)c2)s1	13	2	17	1	-5	13	nt
CCS(=O)(=O)N1Cc2ccccc2CC1C(=O)N(C)CC(=O)Nc1cccc(F)c1 (stereo not given)	7	2	nt	-22	-8	-7	nt
CCN(CC)c1ccc(/C=N/N(c2ccccc2)c2ccccc2)c(O)c1	-5	7	24	0	2	9	nt
O=C(N/N=C/C=C\c1ccco1)c1cccs1	18	64*	-5	7	23	9	53*
CCOC(=O)C1CCN(C(=O)c2ccc(NS(=O)(=O)c3ccc4[nH]c(=O)[nH]c4c3)cc2)CC1	nt	nt	nt	2	nt	nt	nt
Cc1ccc(CNC(=O)C2CCCN(C(=O)Nc3ccc(F)cc3)C2)cc1 (stereo not given)	18	-6	17	0	2	-32	nt
O=S(=O)(Nc1ccc(O)c2ccccc12)c1cccs1	28	57*	16	2	29	12	44*
O=[N+]([O-])c1ccc(CNc2ccc(F)cc2)s1	11	51*	13	3	36	33	46*
Cc1nc2c(n1C1CCCCC1)C(=O)c1ccccc1C2=O	-22	51*	-16	-58	25	34	40*
CN(C(=S)NC(=O)c1ccc(F)cc1)C1CCCCC1	33	34	5	14	17	20	nt
Fc1cccc(NC(=S)NNc2ccccc2)c1	19	59*	5	2	18	13	-18
CCCCOC(=O)CCCN1C(=O)/C(=C2\SC(=S)N(CCCC(=O)OCCCC)C2=O)SC1=S	24	10	nt	nt	4	-9	nt
COc1ccc(/C=N/NC(=O)NC23CC4CC(CC(C4)C2)C3)c(OC)c1	-3	55*	-10	4	13	37	45*
CCc1ccc2c(c1)/C(=N/N(C)C(=S)NC)C(=O)N2	11	17	20	-46	30	31	nt
Cc1ccc(C(=O)C(C)OC(=O)c2cc3cc([N+](=O)[O-])ccc3oc2=O)cc1 (stereo not given)	13	72*	21	21	2	-18	55*
CC(C)OC(=O)c1cccnc1SCc1cc(=O)n2ccccc2n1	24	65*	9	-3	8	28	44*
Cc1ccc(S(=O)(=O)Nc2cccc(C(=O)N3CCOCC3)c2)c(C)c1NS(C)(=O)=O	14	-3	-1	-19	-4	-2	nt
SMILES	NLRP3 yeast inh	tim23-1 inh	NALP1 yeast inh	PfHsp90 set2	TIM10 inh	tim10-1 inh	tim23-1 confirm
CN(C)C(=O)OCc1c(-c2ccccc2)ncc2ccccc12	19	33	nt	-1	-8	15	nt
CC(C)CCN1C(=O)c2cccc3c(N)ccc(c23)C1=O	10	65*	nt	-6	14	39	47*
Oc1ccccc1/C=N/NC(=S)NC1CC2CC1C1C=CCC21 (stereo not given)	28	74*	35	-22	25	31	49*
CC(C)CN(CCCNC(=O)CN1C(=O)COc2ccc(S(=O)(=O)N3CCOCC3)cc21)CC(C)C	13	13	7	-5	-11	19	nt
COc1cccc2c1C(=O)c1c(O)c3c(c(O)c1C2=O)C[C@](O)(C(C)=O)C[C@H]3O[C@@H]1C[C@@H](N)[C@@H](O)[C@@H](C)O1	43	51*	nt	-36	-1	3	44*
O=C(CNS(=O)(=O)c1ccc(Br)cc1)N1CCN(Cc2ccccc2)CC1	1	16	6	-10	-8	7	nt
CC(=O)c1c(C)[nH]c(C(=O)NNC(=O)COc2cc(C)cc(C)c2)c1C	2	0	nt	8	0	3	nt
COc1ccc2c(c1)/C(=C/c1cc(OC)c(OC)c(OC)c1)C(=O)N2	nt	nt	nt	-7	nt	nt	nt
COC(=O)c1[nH]c2cc(C)ccc2c1NC(=O)CN1CCCc2ccccc21	24	21	5	0	19	38	nt
COc1cc(/C=C/[N+](=O)[O-])ccc1OC(=O)/C=C/c1ccc(F)cc1	42	55*	26	-18	26	35	51*
COc1ccc(S(=O)(=O)N2CCC(NC(=O)c3cccnc3)CC2)cc1	2	10	8	-13	-5	16	nt
CCOc1c2ccccc2nn1CCO	10	16	nt	-7	2	7	nt
Cc1ccc(S(=O)(=O)N(CCC(=O)NCC(c2ccccc2)N(C)C)c2ccccc2)cc1 (stereo not given)	nt	nt	nt	12	nt	nt	nt
COc1ccc(-c2nc3ccccn3c2CN2CCN(c3ccccc3F)CC2)cc1	25	55*	1	9	28	33	40*
S=C1CCC(c2ccc(Cl)cc2)=NN1c1ccccc1	11	50*	nt	4	37	34	34
CCOC(=O)N1CCN(C(=O)C2CCN(C(=O)c3ccccc3C)CC2)CC1	nt	nt	nt	14	nt	nt	nt
Cc1nnc(SCC(=O)Nc2nsc(-c3ccc(C(C)(C)C)cc3)n2)s1	7	51*	-3	nt	18	39	41*
CCOc1ccccc1NC(=O)CSc1ccc([N+](=O)[O-])cc1	11	33	-8	65	23	22	nt
Cc1ccc(CNC(=O)CCC(=O)Nc2nnc(C)s2)cc1	19	3	26	-5	-9	-9	nt
COc1ccc(C(C[N+](=O)[O-])c2c(-c3ccccc3)cc3ccccn23)cc1 (stereo not given)	1	63*	nt	nt	38	40	78*
